KKLEB cytotox – CF airway cell cytotoxicity counter-screen. KKLEB CF airway cells viability, ATPlite luminescence, overnight; stronger effect = lower value; cells stimulated with P. aeruginosa culture filtrate. activity change (cytotoxicity), % at 5 µM. 0.36% of 360,000 active;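 active means corrected activity change at or below -50% at 5 µM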
ABHD5-PLIN5 inh – blocks binding of human ABHD5 to perilipin-5 | Split G. princeps luciferase complementation, luminescence, 4 h | 0.78% of 360,000 active | inhibition, % at 4 µM | Q00G26+Q8WTS1;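 active means inhibition above the mean inhibition across every tested compound plus 3 SD, cut at about 22% in these data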
HIF-2a inh – HIF-2a inhibition; 786-0 RCC cells HIF-2a reporter, luciferase luminescence, overnight; inhibition, % at 18.8 µM; 0.72% of 360,000 active; AID 624352;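 active means inhibition of the luminescence signal of 40% or more relative to plate controls, in a single-dose primary screen at 18.75 µM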
Peg3 promoter – Peg3 promoter activity inhibition; HeLa PEG-Prom luciferase reporter, luminescence, overnight; inhibition, % at 20 µM; 1.7% of 360,000 active;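 active means inhibition of at least 50% at 20 µM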
MITF TRPM1 inh – inhibitors of MITF-driven TRPM1 promoter in melanoma cells. SK-MEL-5 TRPM1 promoter luciferase, 24 h. inhibition, % at 12.5 µM. 0.83% of 330,000 active;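 active means mean inhibition across replicates of 60% or more, whatever share of single replicates reaches that level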
CF NFkB inh – cystic fibrosis NF-kB activation inhibition; KKLEB NF-kB-GFP reporter, PAF-induced, GFP fluorescence overnight; 0.86% of 360,000 active; inhibition, % at 5 µM; AID 588850;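 active means at least 50% inhibition at 5 µM, scaled per plate between neutral and stimulator controls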;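 further: PAF is a Pseudomonas aeruginosa culture filtrate used as stimulus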
CF NFkB conf – confirmation of cystic fibrosis induced NF-kB inhibitors | shares compounds with CF NFkB inh | KKLEB CF airway cells, PAF-induced NF-kB-GFP fluorescence, overnight | inhibition, % at 5 µM | 64% of 1,300 active | AID 602472; in the data active means inhibition above about 40%;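 further: stimulus PAF is a Pseudomonas aeruginosa filtrate and not platelet activating factor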
Hits are given with their value. In the library only some 3% were active in any assay of this set; here they are far more common.

What do the screens show for `COc1ccc(S(=O)(=O)N2Cc3ccccc3CC2C(=O)O)cc1` (stereo not given)?
KKLEB cytotox: inactive; ABHD5-PLIN5 inh: inactive; HIF-2a inh: inactive; Peg3 promoter: inactive; MITF TRPM1 inh: inactive; CF NFkB inh: inactive

How did CC(=O)/C(=N\Nc1ccccc1)Sc1cccc2cccnc12 do in these assays?
KKLEB cytotox: inactive; ABHD5-PLIN5 inh: inactive; HIF-2a inh: inactive; Peg3 promoter: inactive; MITF TRPM1 inh: inactive; CF NFkB inh: inactive

What do the screens show for `CCN1CCN(c2ccc(S(=O)(=O)N3CCCCC3)cc2NC(=O)Cc2ccccc2)CC1`?
KKLEB cytotox: inactive; ABHD5-PLIN5 inh: inactive; HIF-2a inh: inactive; Peg3 promoter: inactive; MITF TRPM1 inh: inactive; CF NFkB inh: 57; CF NFkB conf: inactive

What do the screens show for `O=[N+]([O-])c1cc([N+](=O)[O-])c2oc(-c3ccccc3)c(Br)c2c1O`?
KKLEB cytotox: inactive; ABHD5-PLIN5 inh: inactive; HIF-2a inh: inactive; Peg3 promoter: inactive; MITF TRPM1 inh: inactive; CF NFkB inh: 50.3; CF NFkB conf: 87.5

Results for O=C(Nc1ccc(Cl)cc1)P(=O)(O)c1ccccc1 ?
KKLEB cytotox: inactive; ABHD5-PLIN5 inh: inactive; HIF-2a inh: inactive; Peg3 promoter: inactive; MITF TRPM1 inh: inactive; CF NFkB inh: inactive

What do the screens show for `COC(=O)c1cnc(NC(=O)C2(C)CCN2C(=O)C(C)C)s1` (stereo not given)?
KKLEB cytotox: inactive; ABHD5-PLIN5 inh: inactive; HIF-2a inh: inactive; Peg3 promoter: inactive; CF NFkB inh: inactive

Results for CC(C)Nc1ncnc2ccc(Br)cc12 ?
KKLEB cytotox: inactive; ABHD5-PLIN5 inh: inactive; HIF-2a inh: inactive; Peg3 promoter: inactive; MITF TRPM1 inh: inactive; CF NFkB inh: 70; CF NFkB conf: 85

What do the screens show for `COc1cccc(NC(=O)CN(C)CC(=O)Nc2ccc(C)c([N+](=O)[O-])c2)c1`?
KKLEB cytotox: inactive; ABHD5-PLIN5 inh: inactive; HIF-2a inh: inactive; Peg3 promoter: inactive; MITF TRPM1 inh: inactive; CF NFkB inh: 65.7; CF NFkB conf: 75.7

How did Brc1ccc2ncnc(NCc3ccco3)c2c1 do in these assays?
KKLEB cytotox: inactive; ABHD5-PLIN5 inh: inactive; HIF-2a inh: inactive; Peg3 promoter: inactive; MITF TRPM1 inh: inactive; CF NFkB inh: 54; CF NFkB conf: 58

How did CCOC(=O)C1CCN(C(=O)COC(=O)c2ccc(=O)n(Cc3ccccc3)n2)CC1 do in these assays?
KKLEB cytotox: inactive; ABHD5-PLIN5 inh: inactive; HIF-2a inh: inactive; Peg3 promoter: inactive; MITF TRPM1 inh: inactive; CF NFkB inh: inactive

What do the screens show for `COc1ccc(OC)c(CCNC(=O)CC2(CC3=NS(=O)(=O)c4ccccc4N3)CCCC2)c1`?
KKLEB cytotox: inactive; ABHD5-PLIN5 inh: inactive; HIF-2a inh: inactive; Peg3 promoter: inactive; MITF TRPM1 inh: inactive; CF NFkB inh: inactive

Results for COc1cc2oc(=O)cc(-c3ccc(-c4ccc(N(C)C)cc4)cc3)c2c(OC)c1OC ?
KKLEB cytotox: inactive; ABHD5-PLIN5 inh: inactive; HIF-2a inh: inactive; Peg3 promoter: inactive; MITF TRPM1 inh: inactive; CF NFkB inh: 52.1; CF NFkB conf: 66.3

How did COc1ccc(/C=N/n2c(=O)[nH]c3c([nH]c4ccc(C)cc43)c2=O)cc1CN1CCOCC1 do in these assays?
KKLEB cytotox: inactive; ABHD5-PLIN5 inh: inactive; HIF-2a inh: inactive; Peg3 promoter: inactive; MITF TRPM1 inh: inactive; CF NFkB inh: inactive

Results for O=C(Nc1ccccc1C(=O)O)c1cc(S(=O)(=O)N2CCOCC2)c(Br)s1 ?
KKLEB cytotox: inactive; ABHD5-PLIN5 inh: inactive; HIF-2a inh: inactive; Peg3 promoter: inactive; MITF TRPM1 inh: inactive; CF NFkB inh: inactive

What do the screens show for `CC(Sc1nc2ncc(Cl)cc2[nH]1)C(=O)Nc1ccccc1[N+](=O)[O-]` (stereo not given)?
KKLEB cytotox: inactive; ABHD5-PLIN5 inh: inactive; HIF-2a inh: inactive; Peg3 promoter: inactive; CF NFkB inh: 52.7; CF NFkB conf: inactive

What do the screens show for `Cc1c([N+](=O)[O-])c2ccc(O)cc2n1-c1ccccc1`?
KKLEB cytotox: inactive; ABHD5-PLIN5 inh: inactive; HIF-2a inh: inactive; Peg3 promoter: inactive; MITF TRPM1 inh: inactive; CF NFkB inh: 68; CF NFkB conf: 78

How did CCC(NC(=O)c1ccccc1NC(=O)C(C)(C)C)C(=O)N1CC(C)OC(C)C1 (stereo not given) do in these assays?
KKLEB cytotox: inactive; ABHD5-PLIN5 inh: inactive; HIF-2a inh: inactive; Peg3 promoter: inactive; MITF TRPM1 inh: inactive; CF NFkB inh: inactive

Screens as filed in PubChem.
